Screening data (PubChem BioAssay)
Sampled rows, rich in hits. Any-hit rate of the full collection: about 2.4%.
D2 PAM-1 = positively modulates the human D2 dopamine receptor allosterically; P14416; HEK293 T-REx D2, calcium flux, EC20 dopamine potentiation; potentiation, % at 10 µM; 0.34% of 340,000 active;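 active means potentiation over 3 SD above the plate norm, cut at about 30% in these data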
Target sequence (P14416 whole entry, looked up): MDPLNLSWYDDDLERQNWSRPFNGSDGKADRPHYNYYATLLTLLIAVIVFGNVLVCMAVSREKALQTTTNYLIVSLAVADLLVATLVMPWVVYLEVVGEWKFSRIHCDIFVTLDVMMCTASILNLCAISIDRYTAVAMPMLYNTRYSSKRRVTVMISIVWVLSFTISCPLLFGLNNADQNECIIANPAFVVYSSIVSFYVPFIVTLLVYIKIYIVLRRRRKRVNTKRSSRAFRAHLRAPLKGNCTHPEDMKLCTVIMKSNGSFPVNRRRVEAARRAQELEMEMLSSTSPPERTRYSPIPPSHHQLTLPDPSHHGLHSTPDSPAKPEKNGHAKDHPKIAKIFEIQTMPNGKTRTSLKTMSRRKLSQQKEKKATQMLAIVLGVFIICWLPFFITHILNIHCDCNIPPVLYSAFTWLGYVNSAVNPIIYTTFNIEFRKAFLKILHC
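Potentiation of an EC20 dopamine calcium response measured kinetically over 180 s, after a preceding 180 s compound-only read flagging agonists. Cells: inducible Hek293 Trex D2 line, 4000/well, cultured overnight at 30 C before dye loading.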
D2 ag-1 = agonists of human D2 dopamine receptor (beta-arrestin) | P14416 | DiscoveRx PathHunter D2 beta-arrestin, luminescence, 90 min; 100% = 57 uM dopamine signal | activation, % (test concentration not listed) | 0.084% of 360,000 active; in the data active means activation above about 40%; inconclusive means between about 15% and that limit
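DiscoveRx PathHunter D2 beta-arrestin cells (2,100/well) attached overnight, then compound-stimulated 90 min at 37 C in HBSS/10 mM HEPES/0.1% Tween-20 buffer; beta-galactosidase complementation read by luminescence after 1 h at ambient temperature. Dopamine 57 uM final (EC100) as control.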
D2 antag = antagonizes the human D2 dopamine receptor; HEK293 TREx D2 cells, calcium flux, dopamine EC80; inhibition, % at 10 µM; AID 485344; P14416; 2% of 340,000 active; in the data active means inhibition above about 30%; inactive means below that, where a call was filed
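In this primary screen, negative modulation is detected by tracking calcium flux after an EC80 dopamine challenge in inducible HEK293 T-REx D2 cells preexposed to test compound for 180 s.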
D2 PAM-2 = positive allosteric modulators of human D2 dopamine receptor; P14416; DiscoveRx D2 beta-arrestin cells, luminescence, 90 min; 100% = 57 uM dopamine signal; potentiation, % (no concentration beside the values); 0.23% of 360,000 active; in the data active means potentiation above about 50%; inconclusive means mostly about 30% to 49%
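PathHunter D2 cells, attached overnight at 37 deg C, received compound in DMSO plus dopamine at EC20 (50 nM final) for 90 min at 37 deg C. Beta-arrestin recruitment was read as luminescence after 1 h with detection reagent at ambient temperature.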
D2 ag-2 = D2 dopamine receptor (human) agonism; AID 485358; HEK293 T-REx D2 cells, calcium flux agonist mode; 0.53% of 340,000 active; activation, % at 2 µM;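 active means activation over 3 SD above normal in the single-dose calcium agonist read, cut at about 30% in these data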
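Agonism is scored from calcium flux in a force-coupled, inducible HEK293 cell line expressing D2, read kinetically for 180 s after compound addition against dopamine controls.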
D3 arrestin ag = D3 receptor agonism confirmed, beta-arrestin readout | shares compounds with D2 ag-2 | DiscoveRx D3 beta-arrestin cells, luminescence, 90 min | Potency, µM (series often up to 76.9 µM), hits mostly activators | 4% of 2,300 active; further: nearly all actives have a fitted effect of over 70% in size
D2 ag-3 = counter-screen for D3 agonists: human D2 dopamine receptor agonism; DiscoveRx PathHunter D2 beta-arrestin, luminescence, 90 min; response scale: percent relative to full dopamine signal; Potency, µM (top dose mostly 76.9 µM), usual class: activators; 5.9% of 2,300 active; shares compounds with D2 ag-2; further: nearly all actives have a fitted effect of over 70% in size
Numbers stand for hits; – = inactive; ? = inconclusive; · = not tested or not shown. Unless noted, the call rests on the fitted dose curve; in most records, active means well fitted activation curve with a large enough effect; inconclusive means small, poorly fitted or top-dose-only effect; inactive means flat fitted curve, though single readings scatter.

SMILES	D2 PAM-1	D2 ag-1	D2 antag	D2 PAM-2	D2 ag-2	D3 arrestin ag	D2 ag-3
CCOC(=O)C(C(=O)OCC)C(Nc1cccc(Br)c1)c1ccccc1 (stereo not drawn)	–	–	–	–	–	·	·
Cc1ccc(S(=O)(=O)NCCC(=O)NCCCSc2ccccc2)cc1	–	–	–	–	–	–	–
c1ccc(CCn2nnnc2CN2CCCc3ccccc32)cc1	–	–	–	–	–	·	·
CN(C)CCOC(c1ccccc1)c1ccccc1	–	–	–	–	–	·	·
CC(NCC(O)COc1ccccc1)C1COc2ccccc2O1 (stereo not drawn)	–	?	64	–	65	–	–
CCOc1cccc(-c2c(C(=O)N/N=C(\C)c3cccs3)nnn2-c2nonc2N)c1	–	–	–	–	–	–	–
C[C@@H]1CCCCCCCCC(=O)OCCN1C(=O)OC(C)(C)C	–	–	–	–	–	–	–
CCOc1ccc(S(=O)(=O)N2CCCCC2)c(C)c1C	–	–	–	–	–	–	–
COc1cccc(CNc2nc3cc(C(C)=C(C)C)sc3c(=O)n2C)c1	·	–	·	–	·	·	·
CCOc1ccc(N(C)S(=O)(=O)c2ccc3c(c2)CCCN3C(C)=O)cc1	–	·	·	·	–	·	·
CCN(CC)CCCn1c2c(c(SCC(=O)Nc3ccc4c(c3)OCCO4)nc1=O)CCC2	–	–	–	–	–	·	·
Cc1ccc(-n2ncc(C(=O)NCCN3CCC(Cc4ccccc4)CC3)c2C2CCN(C(=O)OC(C)(C)C)CC2)cc1	–	·	·	·	–	·	·
COc1cccc(CNC(=O)CCC2CCCN(C(=O)c3cc(C4CC4)[nH]n3)C2)c1 (stereo not drawn)	–	–	63	–	–	–	–
COc1ccc(OC)c(-c2nc(C(=O)NCCCN3CCOCC3)cc3c2[nH]c2ccccc23)c1	–	–	–	–	–	·	·
COc1cc(-c2noc(C)c2C#CC2(O)CCCCC2)cc(OC)c1OC	–	–	–	–	72	–	–
COc1ccc(-c2cc(=O)oc3cc(OCC(=O)NCCCn4ccnc4)ccc23)cc1	–	–	–	–	–	·	·
O=C(CN1CCN(c2ccccc2)CC1)c1ccc2cc[nH]c2c1	–	–	90	–	84	–	–
CC(=O)c1cccc(NC(=O)c2nc(-c3ccccc3)n(-c3ccccc3C)n2)c1	–	·	·	·	–	·	·
O=C(C[n+]1cc(-c2ccccc2)n2c1CCC2)Nc1nc(-c2ccc(F)cc2)cs1	–	–	76	–	76	–	?
O=c1oc2c(CN3CCOCC3)c(O)ccc2c2c1CCC2	–	–	–	–	–	·	·
O=C(Nc1ccccc1[N+](=O)[O-])c1csnn1	–	·	·	·	·	·	·
c1ccc(COc2ccc(CN3CCN(c4ccccn4)CC3)cc2)cc1	–	47	75	–	77	?	11µM
O=C(Cc1cn2ccsc2n1)OCc1nc2ccccc2s1	–	–	–	–	–	·	·
N=C(N)N1CCN(Cc2ccccc2)CC1	–	·	–	·	42	–	–
COCCN(C(=O)c1ccc(COc2ccccc2)o1)c1c(N)n(CC(C)C)c(=O)[nH]c1=O	–	–	–	–	–	–	–
SMILES	D2 PAM-1	D2 ag-1	D2 antag	D2 PAM-2	D2 ag-2	D3 arrestin ag	D2 ag-3
Cc1cc2c(cc1S(=O)(=O)Nc1cccc(F)c1)n(C)c(=O)c(=O)n2C	–	–	–	–	–	·	·
CC(C)CC(NS(=O)(=O)c1ccccc1)C(=O)O (stereo not drawn)	–	–	–	–	–	·	·
O=C(NC1CCCC1)C(c1cccnc1)N(C(=O)c1ccco1)c1ccc(F)cc1 (stereo not drawn)	–	–	–	–	–	·	·
CCOC(=O)C1=CCC(c2ccc(C#N)cc2)N(S(=O)(=O)c2ccc(C)cc2)C1 (stereo not drawn)	·	–	·	–	·	·	·
CCc1ccccc1NC(=S)N1CCN(c2ccccn2)CC1	–	–	–	–	32.8	–	?
COc1ccccc1C1(O)CCN(CC(=O)Nc2nc(-c3ccccc3)cs2)CC1	–	–	–	–	32	–	–
CC(C)(C)C(=O)NC(=S)NNC(=O)c1sc2ccccc2c1Cl	–	–	56.6	–	146.0	–	–
O=C(/C=C/[C@H]1O[C@@H](n2cnc3c(NC(=O)c4ccccc4)ncnc32)[C@H](O)[C@@H]1O)N[C@@H](CO)Cc1c[nH]c2ccccc12	·	–	·	–	·	·	·
O=C(CCS(=O)(=O)c1cc(Br)cc2c1N(C(=O)C1CC1)CC2)NCc1ccc(Cl)cc1	–	·	·	·	–	·	·
Cc1ccc(S(=O)(=O)N2CCOCC2)cc1NC(=O)CNCc1cccnc1	–	48	60	63	77	3.5µM	35µM
COc1ccc(C2N(Cc3ccccc3)CCN2Cc2ccccc2)cc1[N+](=O)[O-]	–	–	–	–	–	–	–
Cc1c(Cl)cccc1NC(=O)C1CCCN(c2nnc(-n3c(C)ccc3C)s2)C1 (stereo not drawn)	–	·	·	·	–	·	·
OC(CNC1CCCCC1)CON=C1CCSc2c(Cl)cccc21 (stereo not drawn)	·	–	·	–	·	·	·
CC(C)OC(=O)CN1C(=O)S/C(=C/c2ccc(N3CCCCC3)o2)C1=O	–	–	–	–	–	–	–
O=C(O)c1ccc2nc(-c3cc4cccc(O)c4oc3=O)[nH]c2c1	–	·	·	·	–	·	·
COc1cccc(CNC(=O)CSC2=Nc3ccccc3C3=NC(C(C)C)C(=O)N23)c1 (stereo not drawn)	–	·	·	·	–	·	·
CC(C(=O)N(C)Cc1ccccc1)N1CCN(C/C=C/c2ccccc2)CC1 (stereo not drawn)	–	?	68.7	–	68.6	?	?
Cc1nc(SCc2cccc(F)c2)[nH]c(=O)c1C#N	·	–	·	–	·	–	–
O=C(N1CCOCC1)N1CCC(n2nnc3cc(F)ccc32)CC1	–	–	·	–	·	·	·
COc1cc(/C=C/C(=O)Nc2ccc3nc4n(c(=O)c3c2)CCCC4)cc(OC)c1OC	–	–	–	–	–	·	·
COc1cc2c(C#CCCO)c(-c3ccsc3)oc(=O)c2cc1OC	·	–	·	–	·	·	·
OCC[C@H]1C[C@@H](O)[C@H](O)[C@@]2(Cc3ccccc3CO2)O1	–	–	–	–	–	–	–
O=c1[nH]c2ccccc2n1CCCN1CCCCC1	–	–	–	–	–	·	·
Cc1c(Cc2ccccc2)c(=O)oc2c(O)c(O)ccc12	–	–	33.8	–	54.1	?	–
COc1ccc(/C=C2\OC(=S)N(C)C2=O)cc1	–	–	–	–	–	·	·
O=C(N1CCN(c2ccccc2)CC1)C(F)(F)C(F)(F)F	–	–	–	–	–	–	–
